Test results taken from article PMC5540273 (PLoS ONE, 2017).

system: CHEK1; conditions: concentration: 1 μM, replicates: in singlicate; n = 1
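Also: KINOMEscan kinase panel screen.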

SMILES	%Inh [%]
Cl.Cl.NCC(C(=O)Nc1cc(Br)c(-c2ccnc3[nH]ccc23)s1)c1ccccc1 (stereo not shown) [GSK1269851]	0
Cl.c1ccc(-c2ccc3c(Nc4ccc5[nH]ncc5c4)ccnc3c2)nc1 [GW440137]	0
NCCCC(NC(=O)c1cc(Br)c(-c2ccnc3[nH]ccc23)s1)c1ccccc1.O=C(O)C(F)(F)F.O=C(O)C(F)(F)F (stereo not shown) [GSK1287544]	0
Cl.Cl.NCC(NCc1ccc(-c2ccnc3[nH]ccc23)s1)c1ccccc1 (stereo not shown) [GSK1321565]	0
Cc1ccc(S(=O)(=O)Nc2ccc(Nc3nccc(Nc4cccc5[nH]ncc45)n3)cc2)cc1 [GSK581271]	0
O=C(Nc1cccc(Oc2ccc3nc(NC(=O)C4CC4)cn3n2)c1)c1ccccc1C(F)(F)F	0
COc1cccc(NC(=O)NC2CCN(c3ccnc(Nc4cc(OC)c(OC)c(OC)c4)n3)C2)c1 (stereo not shown) [GSK1379763]	0
Cl.Cl.NCC(NC(=O)c1cc(-c2ccccc2)c(-c2ccnc3[nH]ccc23)s1)c1ccccc1 (stereo not shown) [GSK1321561]	0
Cc1cccc(NC(=O)Nc2ccc(Oc3ncnc4ccn(C)c34)cc2)c1	0
COc1cc(Nc2nccc(-c3c(-c4cccc(NC(=O)c5c(F)cccc5F)c4)nn4ncccc34)n2)cc(OC)c1OC [GSK327238]	0
COc1cc(Nc2nccc(N3CCC(NC(=O)Nc4cccc(C(C)=O)c4)C3)n2)cc(OC)c1OC (stereo not shown) [GSK1379753]	0
Cc1ccc(C)c(NC(=O)NC2CCN(c3ccnc(Nc4ccc(F)cc4)n3)C2)c1 (stereo not shown) [GSK1379720]	0
COc1ccc(CNC(=O)NC2CCN(c3ccnc(Nc4ccc(F)cc4)n3)CC2)cc1 [GSK1379788]	0
Nc1ncc(-c2cccnc2)c2scc(-c3ccc4c(c3)CCN4C(=O)Cc3ccccc3)c12 [GSK683281]	18
O=C(Nc1n[nH]c2cc(-c3ccoc3)ccc12)C1CC1 [SB-738481]	0
O=c1[nH]cc(-c2ccc(N3CCOCC3)cc2)c2sc(-c3cn[nH]c3)cc12 [GSK2276055]	0
Nc1n[nH]c2cnc(-c3ccccc3)cc12 [SB-642124]	0
O=C(Nc1cccc(-c2nn3ccccc3c2-c2ccnc(Nc3cccc(C(F)(F)F)c3)n2)c1)c1c(F)cccc1F [GSK292658]	10
CN(c1ccc(NC(=O)Nc2cc(C(F)(F)F)ccc2F)cc1)c1ccnc(Nc2ccc(S(N)(=O)=O)cc2)n1 [GW809893]	0

SMILES	%Inh [%]
CNC(=O)c1ccccc1Nc1nc(Nc2ccc(N3CCOCC3)cc2)ncc1Cl.Cl [GSK1576028]	65
COC(=O)Nc1nc2ccc(Oc3ccc(NC(=O)Nc4cc(C(F)(F)F)ccc4F)cc3)cc2n1C.Cl [GW692089]	0
COc1cc2c(cc1OCCN1CCNCC1)ncc1c3ccc(C#N)cc3[nH]c21	84
O=C(NC1CCN(c2ccnc(Nc3ccc(F)cc3)n2)C1)c1cc2ccccc2s1 (stereo not shown) [GSK1379716]	0
Oc1cc(Nc2ccnc3cc(I)ccc23)ccc1F [GW552771]	2
CCn1c(-c2nonc2N)nc2c(C#CC(C)(C)O)ncc(OCCCCN)c21.O=C(O)C(F)(F)F.O=C(O)C(F)(F)F [GSK507274]	2
CC(=O)Nc1nc2cnc(Nc3cc(NC(=O)c4cccc(C5(C#N)CC5)c4Cl)ccc3C)nc2s1	0
O=C(Nc1ccccc1F)NC1CCN(c2ccnc(Nc3ccc(F)cc3)n2)CC1 [GSK1379800]	0
O=C(Nc1n[nH]c2nc(-c3ccc(O)cc3)ccc12)C1CC1 [SB-710363]	0
c1ccc(Oc2ccc(Nc3ccnc4cc(-c5ccc(CNCCN6CCOCC6)o5)ccc34)cc2)nc1 [GW567145]	0
COc1cccc(C(=O)Nc2cccc(Oc3ccc4nc(NC(=O)C5CC5)cn4n3)c2)c1	15
Cc1occc1-c1ncc(OC[C@@H](N)Cc2c[nH]c3ccccc23)cc1-c1ccc2[nH]nc(C)c2c1.O=C(O)C(F)(F)F [GSK682037]	0
COCCOCCOc1cc2ncc3c4ccc(C#N)cc4[nH]c3c2cc1OC	55
Cn1cc(-c2ccc3c(c2)CCN3C(=O)Cc2cccc(Cl)c2)c2c(N)ncnc21 [GSK2606590]	3
O=C(Nc1cccc(-c2nn3ncccc3c2-c2ccnc(Nc3ccccc3)n2)c1)c1c(F)cccc1F [GSK198271]	5
CN(C)Cc1ccc(-c2ccc3c(Nc4ccc(Oc5ccccn5)cc4)ccnc3c2)o1 [GW567148]	0
C[C@@H](Oc1cc(-n2cnc3cc(-c4ccnc(NCCS(C)(=O)=O)c4)ccc32)sc1C(N)=O)c1ccccc1Cl [GSK907232]	0
O=C(O)C(F)(F)F.O=C(O)C(F)(F)F.O=c1[nH]ccc2nc(N[C@@H]3CCCNC3)nc(Nc3ccc(S(=O)(=O)N4CCOCC4)cc3)c12 [GSK2177277]	100
